Results from PubChem BioAssay AID1347147 (National Center for Advancing Translational Sciences (NCATS), 2019).
Results filed as inconclusive are left out. Activity calls are given as the source filed them. Calls follow the shape of the dose curve; as a rule, active = well fitted inhibition curve with a large enough effect; inconclusive = small, poorly fitted or top-dose-only effect; inactive = no such curve, though single readings can be large or run the other way.

Each molecule was assayed against N-terminal Xaa-Pro-Lys N-methyltransferase 1 (Homo sapiens) (UniProt Q9BV86) (assay: qHTS Assay for Inhibitors of N-terminal methyltransferase 1 (NTMT1): MTaseGlo Confirmatory Screen, Round 2). Conditions: NTMT1 enzyme, MTase-Glo SAH luminescence; series mostly up to 57.4 µM; activity change, negative = inhibition: at the top concentration.
How it was run: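 Luminescent MTase-Glo readout of SAH formed in 30 min at RT by 125 nM NTMT1, 100 µM SAM and 1 µM SPKRIA substrate, after ~15 min compound preincubation. Percent inhibition versus no-enzyme and DMSO controls was Hill-fitted.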
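For activity change, negative = inhibition in this document: plate controls were DMSO for no effect and no enzyme control for full effect.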
Potency is read from the fitted curve at half-maximal effect.

Sequence of N-terminal Xaa-Pro-Lys N-methyltransferase 1 (Homo sapiens) (Q9BV86 whole entry, looked up): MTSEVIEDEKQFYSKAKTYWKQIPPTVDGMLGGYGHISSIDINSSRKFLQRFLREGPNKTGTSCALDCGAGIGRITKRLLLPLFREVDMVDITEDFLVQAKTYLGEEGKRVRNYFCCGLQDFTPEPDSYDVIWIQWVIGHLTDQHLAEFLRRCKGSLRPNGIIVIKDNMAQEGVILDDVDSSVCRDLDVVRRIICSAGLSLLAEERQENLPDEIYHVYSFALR

Activity change, negative = inhibition, inactive:
CSc1nc(N)c2ncn([C@@H]3O[C@H](COP(=O)(O)OP(=O)(O)OP(=O)(O)O)[C@@H](O)[C@H]3O)c2n1 -6.22%
N#C/C(=C\c1ccc(O)c(O)c1)C(=O)NCCc1ccccc1 -3.64%
Nc1nc(Cl)nc2c1ncn2[C@@H]1O[C@H](CO)[C@@H](O)[C@H]1O 4.01%
C=CCN1CCc2c(cc(O)c(O)c2Br)[C@@H](c2ccccc2)C1 -14.3%
Nc1ncnc2c1[nH]c(=S)n2C1OC(CO)C(O)C1O (stereo not drawn) 4.45%
Cn1ncc(S(=O)(=O)Cc2ccccc2)c(Br)c1=O -13.5%
Cc1[nH]c(=O)c(C#N)cc1-c1ccc2nccn2c1 -3.62%
Nc1ccc(CCNc2ncnc3c2ncn3C2OC(CO)C(O)C2O)cc1 (stereo not drawn) -13.4%
COC(=O)[C@H]1[C@H]2C[C@H]3c4[nH]c5ccccc5c4CCN3C[C@H]2CC[C@@H]1O -3.05%
CN(C)CCCN1c2ccccc2Sc2ccc(C(F)(F)F)cc21 -22.6%
CC(C)COCC(CN(Cc1ccccc1)c1ccccc1)N1CCCC1 (stereo not drawn) -10.2%
Nc1nc(F)nc2c1ncn2[C@@H]1O[C@H](CO)[C@@H](O)[C@@H]1O -3.06%
C=CCN1CCc2c(cc(O)c(O)c2Cl)C(c2ccccc2)C1 (stereo not drawn) -20.8%
O=C1c2c(O)cc(O)cc2OC(c2ccc(O)c(O)c2)C1O (stereo not drawn) -3.24%
CSc1ccc(C(=O)c2[nH]c(=O)[nH]c2C)cc1 4.55%
CN(C)CCCN1c2ccccc2Sc2ccccc21 -0.647%
CCOC(=O)c1cnc2c(cnn2CC)c1NN=C(C)C -8.57%
CSc1ccc2c(c1)N(CCC1CCCCN1C)c1ccccc1S2 (stereo not drawn) -5.29%
O=c1cc(-c2ccccc2)oc2c(O)c(O)ccc12 -24.6%
Clc1nccc2c1ccc1ccccc12 -14.2%
Cc1ccc(S(=O)(=O)/C=C/C#N)cc1 1.59%
COc1cc(/C=C(\C#N)C(=O)c2ccc(O)c(O)c2)cc(I)c1O -22.8%
Nc1nc(Cl)nc2c1ncn2[C@@H]1O[C@H](CO)[C@@H](O)[C@@H]1F 2.41% [at 115 µM]
CCCc1cc(C)[nH]c(=O)c1CNC(=O)c1cc(-c2ccc(N3CCN(C(C)C)CC3)nc2)cc2c1cnn2C(C)C -20.9%
Cc1nnc(SCC2=C(C(=O)O)N3C(=O)[C@@H](NC(=O)Cn4cnnn4)[C@H]3SC2)s1 -2.31%
CC1=C(\C=C/C(C)=C/C=C\C(C)=C\C(=O)O)C(C)(C)CCC1 -22.4%
COc1ccc(C(=O)/C(Cc2cc(OC)c(OC)c(OC)c2)=C(\C(=O)O)c2ccc3c(c2)OCO3)cc1 -0.396%
COc1cc2c(NC3CCN(C)CC3)cc(N3CCCCN(C)CC3)cc2cc1OCCOCCN(C)C -17.6%
OCC1OC(n2cnc3c(=S)nc[nH]c32)C(O)C1O (stereo not drawn) 10.4%
CCN1C(=O)C=CC1=O -8.72%
N.N.O=C(O)C1(C(=O)O)CCC1.[Pt] -15.5%
OCC1OC(n2cnc3c(NO)ncnc32)C(O)C1O (stereo not drawn) 272%
O=c1c(-c2ccc(O)cc2)coc2cc(O)cc(O)c12 -10.5%

Potency, active:
Nc1ncnc2c1ncn2[C@H]1O[C@@H](CNS(=O)(=O)NC(=O)c2cccc(-c3noc(-c4ccccc4F)n3)c2)[C@H](O)[C@@H]1O 2 µM
CN=c1nc(-c2ccccc2)n(-c2ccccc2)s1 1 µM
O=C1Nc2ccc(I)cc2/C1=C/c1cc(Br)c(O)c(Br)c1 8.91 µM
CSc1nc(N)c2ncn([C@@H]3O[C@H](COP(=O)(O)OP(=O)(O)O)C(O)[C@H]3O)c2n1 (stereo partly drawn) 20 µM

Potency, inactive:
CC(C)NC[C@H](O)c1ccc(O)c(O)c1
